High-throughput results (PubChem BioAssay)
CYP2C9 activ: increases human cytochrome P450 2C9 activity; recombinant CYP2C9, luciferin-H conversion, luminescence; hits give high values; factor 1 = untreated enzyme, 0 = blocked; AID 1024; P11712; 96,000 compounds, 1.4% hits; activation factor at 5 µM;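 active means activation factor of 2 or more for CYP2C9 at a 5 µM dose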;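 further: 0 = sulfaphenazole-blocked wells and 1 = vehicle-only wells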
CYP2C19 inh: inhibitors of human CYP2C19; CYP2C19 Supersomes, luciferin-H EGE luminescence, 30 min; AID 778; 96,000 compounds, 21% hits; P33261; inhibition, % at 5 µM;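 active means CYP2C19 inhibition above a set limit at 5 µM in the primary screen, cut at about 50% in these data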;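 further: plate controls were negative control wells for no effect and 2.5 mM tranylcypromine positive control for full effect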
Target sequence (P33261 whole entry, looked up): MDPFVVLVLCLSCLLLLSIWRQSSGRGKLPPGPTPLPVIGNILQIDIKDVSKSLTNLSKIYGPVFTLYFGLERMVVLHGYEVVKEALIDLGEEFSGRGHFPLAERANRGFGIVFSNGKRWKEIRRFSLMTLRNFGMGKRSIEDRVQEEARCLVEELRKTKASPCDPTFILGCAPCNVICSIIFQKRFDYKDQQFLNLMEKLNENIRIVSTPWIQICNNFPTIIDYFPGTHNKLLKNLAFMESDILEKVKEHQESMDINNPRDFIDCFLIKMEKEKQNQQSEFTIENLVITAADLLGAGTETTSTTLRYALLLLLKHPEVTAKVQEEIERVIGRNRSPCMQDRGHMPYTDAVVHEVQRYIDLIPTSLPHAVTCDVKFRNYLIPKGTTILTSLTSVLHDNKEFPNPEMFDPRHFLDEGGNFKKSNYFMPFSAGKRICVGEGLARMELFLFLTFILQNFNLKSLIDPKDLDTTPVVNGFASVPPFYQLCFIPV
CYP2C19 act: cytochrome P450 2C19 (human) activation | P33261 | recombinant CYP2C19, luciferin-H EGE luminescence; hits give high values; 0 = fully inhibited enzyme, 1 = untreated enzyme | activation factor at 5 µM | 96,000 tested, under 10 active | AID 1025;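 active means activation factor of at least 2 at 5 µM in the primary screen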;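 further: 0 = wells with 2.5 mM tranylcypromine and 1 = vehicle-only wells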
CYP2C9 inhib: human CYP2C9 inhibition; P11712; CYP2C9 Supersomes, luciferin-H conversion, luminescence; inhibition, % at 5 µM; 96,000 compounds, 20% hits; AID 777;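 active means blocking of liver enzyme CYP2C9 beyond about 50% at 5 µM, limit read from the data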
PostGolgi yeast: growth inhibition of a yeast mutant, post-Golgi transport screen. post-Golgi transport phenotypic cell assay. inhibition, % at 10 µM. 98,000 compounds, 0.9% hits. AID 739;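 further: yeast cells grown in 1536-well plates; yeast grown about 18 h at 30C before absorbance read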
PostGolgi ctrl: inhibits growth of the yeast control strain; efflux-deficient yeast background strain, growth absorbance A615, 16 h; inhibition, % at 10 µM; 98,000 compounds, 5% hits; AID 738
Active calls of the source: *; / = not tested or not shown. Shown are actives, neighbours in structure and some others; about 32% of the full set was active somewhere. Unless noted, no stated cut-off is given here; in the data, active means inhibition above about 30%; inactive means the rest.

SMILES | CYP2C9 activ | CYP2C19 inh | CYP2C19 act | CYP2C9 inhib | PostGolgi yeast | PostGolgi ctrl
COC(=O)c1ccc(Oc2nc(C(N)=O)cc(-c3ccccc3)n2)cc1 | 0.9 | 5 | 1 | 12 | 1 | 21
CCN(CC)C(=O)C1CCCN(c2ccc([N+](=O)[O-])cc2/C=N/NC(=O)c2cccc([N+](=O)[O-])c2)C1 (centres undefined) | 0.6 | 38 | 0.6 | 45 | -10 | 12
N#Cc1c(NC(=O)CSc2n[nH]c(Cc3ccccc3)n2)oc(-c2ccccc2)c1-c1ccccc1 | 0 | 91* | 0.1 | 99* | 4 | 15
Oc1ccccc1C(=S)N1CCCCCC1 | 0.8 | 52* | 0.5 | 16 | -2 | 5
CCOc1ccc(NC(=O)CN(C)CC(=O)NC2CCCc3ccccc32)cc1OCC (centres undefined) | 0.1 | 23 | 0.8 | 86* | 4 | 5
Cc1cc(C(=O)Nc2cccc(O)c2)co1 | 0.9 | 16 | 0.8 | 14 | -9 | 8
O=C(CSc1nnc2ccccn12)c1ccc(OC(F)F)cc1OC(F)F | 0.7 | 76* | 0.2 | 27 | 3 | -3
Cc1oc2nc(SCC(=O)NCCCO)nc(N)c2c1C | 0.9 | 6 | 0.9 | 12 | 3 | 3
CCOc1cc(C(=S)N2CCOCC2)ccc1OS(=O)(=O)c1ccc(NC(C)=O)cc1 | 0.4 | 71* | 0.3 | 61* | -1 | 5
COc1ccc(Oc2nccc(-c3ccccc3)c2C#N)cc1 | 0.7 | 30 | 0.7 | 28 | -7 | 10
Cn1cc(S(=O)(=O)CC(=O)N2CCc3ccccc32)c2ccccc21 | 0.6 | 67* | 0.3 | 42 | 4 | 8
COc1ccc(C(c2sc3nc(C)nn3c2O)N2CCCCC2)cc1 (centres undefined) | / | / | / | / | 5 | 5
COc1ccc(/C=C/C(=O)c2sc(-c3ccccc3)nc2C)cc1 | 0.9 | -5 | 1 | 12 | 4 | 11
Cn1nc(-c2ccc(Cl)cc2)c2cc(C(=O)NCC3CCCO3)sc21 (centres undefined) | 0.5 | 28 | 0.7 | 53* | -7 | 11
CCOC(=O)N1CCN(C(=O)CN(c2ccc(OCc3ccccc3)cc2)S(C)(=O)=O)CC1 | 0.8 | -1 | 1 | 16 | -1 | -5
CSCCC(NC(=O)c1ccco1)C(=O)O (centres undefined) | 1.2 | -6 | 1.1 | -18 | -4 | 14
CCNC(=S)N(Cc1ccc(OC)cc1)C1CC(=O)N(c2ccc(OCC)cc2)C1=O (centres undefined) | 0.8 | 21 | 0.8 | 20 | -6 | 12
CC(C)Nc1nc(NC(C)C)nc(OCCOC(=O)Nc2ccccc2)n1 | 0.7 | 30 | 0.7 | 30 | -2 | 9
CCCc1cc(-c2[nH]ncc2-c2ccc3c(c2)OCCCO3)c(O)cc1O | 0 | 100* | 0 | 100* | 10 | 19
COc1ccc(Cl)cc1NC(=O)C(C)N1CCN(C/C=C/c2ccccc2)CC1 (centres undefined) | 0.1 | 97* | 0 | 91* | 65* | 19
COC(=O)CSc1snnc1-c1ccc(F)cc1 | 0.9 | 66* | 0.3 | 5 | 1 | 27
Cc1nnc(-c2cccc(Br)c2)c2cn(-c3ccc(Br)cc3)nc12 | 1.1 | -16 | 1.2 | -6 | 64* | 49*
CCC(CC)c1nnc(NC(=O)c2cccc(S(=O)(=O)N3CCc4ccccc43)c2)s1 | 0.2 | 28 | 0.7 | 76* | 7 | 7
C=CCN1C(=O)/C(=C2/C(=O)N(CC(=O)O)c3ccccc32)S/C1=N/c1nccs1 | 0.9 | -10 | 1.1 | 13 | -5 | 11
CCC(C)NC(=O)CSc1nc2ccccc2c(=O)n1Cc1ccc(OC)cc1 (centres undefined) | 0.9 | 85* | 0.1 | 12 | -2 | 13
SMILES | CYP2C9 activ | CYP2C19 inh | CYP2C19 act | CYP2C9 inhib | PostGolgi yeast | PostGolgi ctrl
O=C(NCc1ccco1)C1CC(=O)N(CCc2ccccc2)C1 (centres undefined) | 1 | 8 | 0.9 | -3 | -4 | -2
CSc1nc2cc(Cl)ccc2s1 | 0.9 | 0 | 1 | 7 | 2 | 4
COc1cc(-c2nnc(-c3ccco3)o2)ccc1OCc1ccccc1 | / | / | / | / | 5 | 25
COc1ccc2nc(NC(=O)C3CCCN(S(=O)(=O)c4cccs4)C3)sc2c1 (centres undefined) | 0.5 | 20 | 0.8 | 47 | 24 | 38*
CCOC(=O)c1c(C)[nH]c(C(=O)CN2CC(C)OC(C)C2)c1C (centres undefined) | 0.8 | 28 | 0.7 | 17 | -1 | -6
c1ccc(CSc2nnnn2-c2ccc3c(c2)OCCO3)nc1 | 0.6 | 90* | 0.1 | 41 | 4 | -1
O=S(=O)(Nc1cccnc1)c1ccc(Cl)cc1 | 0.2 | 85* | 0.2 | 85* | -1 | 8
CC1CN(C(=O)c2ccccc2Sc2ccccc2C#N)CC(C)O1 (centres undefined) | 0.8 | 22 | 0.8 | 22 | 16 | 4
CCCCCC(=O)N/N=C(\C)c1ccc(Cl)cc1 | 0.7 | 48 | 0.5 | 32 | -2 | 0
CCCCn1nc2cc(C(=O)NC3CCCc4ccccc43)ccc2c1OCC (centres undefined) | 0.8 | 11 | 0.9 | 18 | 5 | -4
O=C(Nc1ccon1)C(Sc1ccccc1)c1ccccc1 (centres undefined) | 0.1 | 92* | 0.1 | 86* | 2 | 5
CCOc1ncccc1C(=O)OCc1nnc(-c2ccccc2)o1 | 0.7 | 84* | 0.2 | 28 | 3 | 6
Cc1cccc2cc(C(c3nnnn3Cc3ccccc3)N3CCN(c4ccccc4)CC3)c(=O)[nH]c12 (centres undefined) | 0.5 | 34 | 0.7 | 50* | -11 | 2
CCC(C)NC(=O)CSc1nnc(-c2cc(-c3cccs3)nc3ccccc23)o1 (centres undefined) | 0 | 75* | 0.2 | 98* | -3 | 9
COc1ccc(C(=O)NCC(c2cccnc2)N2CCN(c3ccccc3)CC2)cc1OC (centres undefined) | / | / | / | / | -4 | 0
O=C(NCc1cccnc1)c1ccc(COc2cccc3ccccc23)o1 | 1 | 53* | 0.5 | 2 | 2 | 18
Cc1cc(OCCCC(=O)N2CCCCC2)cc(C)c1Cl | 1 | 93* | 0.1 | -2 | -4 | 9
COC1(c2cc(-c3ccccc3)nc(N)n2)CCCCC1 | 0.7 | 53* | 0.5 | 32 | 5 | 15
COc1ccc(-c2nc(-c3cccc(C)c3)nc(Cl)c2C#N)cc1 | 0.3 | 4 | 1 | 69* | -1 | 6
O=C(CNC(=O)Cn1ccc2ccccc2c1=O)NCCCN1CCN(c2cccc(Cl)c2)CC1 | 0.9 | 10 | 0.9 | 10 | -3 | -3
CCCCN(CC)CCCNC(=O)C1c2ccccc2C(=O)N(C)C1c1cn(C)c2ccccc12 (centres undefined) | 0.8 | 9 | 0.9 | 24 | -5 | 8
Nc1nonc1NC(=O)CSc1nc2ccccc2s1 | 0.9 | 79* | 0.2 | 8 | 14 | 12
O=C(NCc1ccncc1)Nc1ccccc1 | 0.7 | 54* | 0.5 | 34 | 19 | 4
